Experimental data published in the supplement of paper PMC9262897, “Low-cost anti-mycobacterial drug discovery using engineered E. coli” (Nature Communications, 2022).
Structures can show the parent of a compound that is named as a salt. ± gives the standard deviation of the averaged measurements.

What was measured:
Test in all cases: growth (OD600 after 10 h); higher = more growth (less inhibition)
[1] = test system: E. coli TESEC Alr+ wild-type control; conditions: compound 0.1 mM; raw OD600 reference: median of DMSO wells 0.241, cell-free background 0.041
Method: (§1)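 TESEC Mtb Alr E. coli, or the Alr+ wild-type control, in 384-well plates with Prestwick library compounds at 0.1 mM and 1% DMSO, across arabinose induction levels of 1E3 to 1E7 nM. Growth is read as OD600 after 10 h at 37 °C in triplicate biological replicates.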

[2] = test system: E. coli TESEC Mtb Alr; conditions: compound 0.1 mM
Method: as §1

[3] = test system: E. coli TESEC Mtb Asd; conditions: compound 0.1 mM
Method: (§2)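 TESEC E. coli strains in which the native enzyme is deleted and replaced by arabinose-inducible Mtb Asd, DapB, CysH or TrpD, each grown in its selective medium. Strains were screened against the Prestwick library at 0.1 mM and 1% DMSO in 384-well format at low and high arabinose induction. Growth is read as OD600 after 10 h in triplicate.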

[4] = test system: E. coli TESEC Mtb DapB; conditions: compound 0.1 mM
Method: as §2

[5] = test system: E. coli TESEC Alr+ wild-type control; conditions: compound 0.1 mM; raw OD600 reference: median of DMSO wells 0.49, cell-free background 0.052
Method: (§3)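 TESEC Mtb Alr E. coli (ΔaraC ΔtolC ΔentC Δalr ΔdadX, arabinose-inducible Mtb Alr) or the Alr+ wild-type control strain, grown in defined M9-fructose medium without D-alanine in 96-well plates with Prestwick library compounds at 0.1 mM and 1% DMSO. Low Alr induction is 0.1 µM arabinose and high induction is 10 mM arabinose.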

[6] = test system: E. coli TESEC Mtb Alr; conditions: compound 0.1 mM; remark: listed apart in the source
Method: as §3

[7] = arabinose 1000 nM, raw OD600 reference: median of DMSO wells 0.294, cell-free background 0.041
[8] = arabinose 10000 nM, raw OD600 reference: median of DMSO wells 0.264, cell-free background 0.041
[9] = arabinose 100000 nM, raw OD600 reference: median of DMSO wells 0.201, cell-free background 0.041
[10] = arabinose 1000000 nM, raw OD600 reference: median of DMSO wells 0.193, cell-free background 0.041
[11] = arabinose 10000000 nM, raw OD600 reference: median of DMSO wells 0.146, cell-free background 0.041
[12] = arabinose induction (level): High, raw OD600 reference: median of DMSO wells 0.331, cell-free background 0.041
[13] = arabinose induction (level): Low, raw OD600 reference: median of DMSO wells 0.417, cell-free background 0.041
[14] = arabinose induction (level): High, raw OD600 reference: median of DMSO wells […], cell-free background 0.041
[15] = arabinose induction (level): Low, raw OD600 reference: median of DMSO wells 0.227, cell-free background 0.041
[16] = arabinose 100 nM, raw OD600 reference: median of DMSO wells 0.413, cell-free background 0.052
[17] = arabinose 10000000 nM, raw OD600 reference: median of DMSO wells […], cell-free background 0.052

SMILES	growth [1]	growth [2, 7]	growth [2, 8]	growth [2, 9]	growth [2, 10]	growth [2, 11]	growth [3, 12]	growth [3, 13]	growth [4, 14]	growth [4, 15]	growth [5]	growth [6, 16]	growth [6, 17]
CCN(CC)C(=O)N1CCN(C)CC1 [Diethylcarbamazine citrate]	0.255 ± 0.0031	0.274 ± 0.031	0.275 ± 0.015	0.196 ± 0.017	0.191 ± 0.0045	0.148 ± 0.0047	0.333 ± 0.092	0.487 ± 0.02	0.188 ± 0.0069	0.226 ± 0.025	0.549 ± 0.066	0.411 ± 0.0087	0.33 ± 0.014
CC(=O)Nc1ccc(OCC(O)CNC(C)C)cc1 (stereo not drawn) [Practolol]	0.244 ± 0.0047	0.307 ± 0.0096	0.257 ± 0.0077	0.229 ± 0.04	0.19 ± 0.016	0.145 ± 0.0028	0.408 ± 0.04	0.424 ± 0.027	0.177 ± 0.0065	0.22 ± 0.025	0.643 ± 0.039	0.402 ± 0.014	0.361 ± 0.0065
CNC[C@H](O)[C@@H](O)[C@H](O)[C@H](O)CO [Meglumine]	0.237 ± 0.0045	0.306 ± 0.016	0.254 ± 0.0031	0.212 ± 0.025	0.188 ± 0.0027	0.136 ± 0.0042	0.325 ± 0.022	0.408 ± 0.066	0.199 ± 0.049	0.235 ± 0.017	0.548 ± 0.015	0.404 ± 0.019	0.356 ± 0.011
CCOc1ccccc1OCC1CNCCO1 (stereo not drawn) [Viloxazine hydrochloride]	0.236 ± 0.0043	0.294 ± 0.023	0.273 ± 0.0049	0.193 ± 0.011	0.196 ± 0.01	0.135 ± 0.0069	0.251 ± 0.022	0.386 ± 0.012	0.172 ± 0.029	0.211 ± 0.019	0.539 ± 0.074	0.406 ± 0.011	0.366 ± 0.0079
COc1ccccc1OCC(O)COC(N)=O (stereo not drawn) [Methocarbamol]	0.2535 ± 0.00091	0.282 ± 0.0088	0.275 ± 0.012	0.218 ± 0.018	0.187 ± 0.0043	0.141 ± 0.006	0.292 ± 0.018	0.397 ± 0.058	0.178 ± 0.012	0.183 ± 0.018	0.509 ± 0.11	0.412 ± 0.0098	0.347 ± 0.0072
CC(CNC1CCCCC1)OC(=O)c1ccccc1 (stereo not drawn) [Hexylcaine hydrochloride]	0.242 ± 0.016	0.303 ± 0.0092	0.273 ± 0.0072	0.191 ± 0.0085	0.173 ± 0.0098	0.1577 ± 0.0015	0.452 ± 0.026	0.489 ± 0.039	0.2 ± 0.027	0.233 ± 0.024	0.552 ± 0.022	0.409 ± 0.016	0.309 ± 0.0087
C[C@](N)(Cc1ccc(O)c(O)c1)C(=O)O [Methyldopa (L,-)]	0.241 ± 0.011	0.298 ± 0.0073	0.27 ± 0.0043	0.24 ± 0.021	0.188 ± 0.017	0.146 ± 0.0063	0.356 ± 0.044	0.458 ± 0.041	0.187 ± 0.0082	0.226 ± 0.022	0.508 ± 0.05	0.411 ± 0.015	0.345 ± 0.026
C[C@H](CCC(=O)O)[C@H]1CC[C@H]2[C@@H]3[C@@H](O)C[C@@H]4C[C@H](O)CC[C@]4(C)[C@H]3CC[C@]12C [Urosiol]	0.2 ± 0.0037	0.279 ± 0.0063	0.188 ± 0.0089	0.188 ± 0.0055	0.1123 ± 0.00023	0.14 ± 0.0032	0.3936 ± 0.0024	0.363 ± 0.018	0.168 ± 0.012	0.206 ± 0.03	0.406 ± 0.011	0.399 ± 0.0058	0.182 ± 0.019
CCC1(c2ccccc2)NC(=O)N(C)C1=O (stereo not drawn) [Mephenytoin]	0.249 ± 0.0037	0.299 ± 0.0081	0.287 ± 0.011	0.201 ± 0.014	0.204 ± 0.013	0.152 ± 0.0052	0.235 ± 0.029	0.328 ± 0.072	0.184 ± 0.013	0.24 ± 0.037	0.501 ± 0.091	0.427 ± 0.0055	0.31 ± 0.011
N/C(=N\C(=O)c1nc(Cl)c(N)nc1N)NCc1ccccc1 [Benzamil hydrochloride]	0.14 ± 0.0042	0.196 ± 0.0093	0.256 ± 0.0065	0.15 ± 0.0096	0.111 ± 0.0026	0.161 ± 0.0069	0.163 ± 0.006	0.199 ± 0.0084	0.213 ± 0.023	0.232 ± 0.013	0.502 ± 0.034	0.41 ± 0.0064	0.299 ± 0.0065
c1ccc(CN(CC2=NCCN2)c2ccccc2)cc1 [Antazoline hydrochloride]	0.2355 ± 0.0022	0.279 ± 0.02	0.254 ± 0.0091	0.194 ± 0.021	0.167 ± 0.0018	0.14 ± 0.0039	0.355 ± 0.017	0.441 ± 0.017	0.185 ± 0.01	0.225 ± 0.043	0.5 ± 0.083	0.412 ± 0.0059	0.364 ± 0.015
CC(C)OC(=O)CCC/C=C\C[C@@H]1[C@@H](CC[C@@H](O)CCc2ccccc2)[C@H](O)C[C@@H]1O [Latanoprost]	0.0604 ± 0.0021	0.05 ± 0.0017	0.0396 ± 0.0001	0.0525 ± 0.00065	0.04007 ± 0.00012	0.0545 ± 0.0034	0.0525 ± 0.0016	0.05293 ± 0.00021	0.0594 ± 0.0031	0.0554 ± 0.0022	0.195 ± 0.059	0.314 ± 0.037	0.0658 ± 0.011
COc1cc(Cc2cnc(N)nc2N)cc(OC)c1OC [Trimethoprim]	0.0601 ± 0.0005	0.04863 ± 0.00047	0.0442 ± 0.00076	0.04953 ± 0.00035	0.04553 ± 0.0004	0.0534 ± 0.00081	0.0958 ± 0.044	0.0867 ± 0.014	0.0742 ± 0.0018	0.0572 ± 0.0041	0.0896 ± 0.0014	0.0922 ± 0.026	0.0701 ± 0.0035
NCCc1c[nH]cn1 [Histamine dihydrochloride]	0.24 ± 0.012	0.2947 ± 0.0029	0.258 ± 0.0056	0.192 ± 0.019	0.192 ± 0.011	0.139 ± 0.003	0.303 ± 0.062	0.403 ± 0.011	0.193 ± 0.015	0.23 ± 0.0077	0.501 ± 0.067	0.42 ± 0.011	0.312 ± 0.0092
Cc1cc(C(C)(C)C)cc(C)c1CC1=NCCN1 [Xylometazoline hydrochloride]	0.226 ± 0.0033	0.285 ± 0.0055	0.261 ± 0.01	0.221 ± 0.011	0.164 ± 0.0057	0.161 ± 0.0028	0.272 ± 0.041	0.393 ± 0.066	0.173 ± 0.011	0.252 ± 0.059	0.4501 ± 0.0037	0.413 ± 0.015	0.331 ± 0.011
COc1cc(C(=O)NS(=O)(=O)c2ccccc2C)ccc1Cc1cn(C)c2ccc(NC(=O)OC3CCCC3)cc12 [Zafirlukast]	0.125 ± 0.0034	0.0976 ± 0.0046	0.0651 ± 0.0044	0.164 ± 0.0027	0.128 ± 0.0091	0.168 ± 0.0084	0.193 ± 0.022	0.12 ± 0.047	0.179 ± 0.018	0.213 ± 0.033	0.189 ± 0.01	0.257 ± 0.018	0.215 ± 0.024
